# Hits are enriched below; roughly 7.5% of the tested compounds scored in any of these assays.
# HCMV antiviral: blocks human cytomegalovirus replication; activity change, negative = inhibition, % at 57.5 µM; HFF cells, HCMV-luciferase reporter, 72 h; stronger effect = lower value; hit rate 4.5% among 410,000; in the data active means activity change below about -60%; inconclusive means no clear call, values can overlap the other calls; inactive means above about -39%
#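 Luciferase read-out from HCMV-luciferase-infected HFFs (MOI 1 PFU/cell) 72 h post infection at 37C; compounds added after 16 h cell attachment; activity normalized between buffer-only basal and Salinomycin (10uM) inhibitor controls.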
# Vaccinia mCherry: vaccinia inhibition (mCherry reporter); hit rate 0.63% among 310,000; Potency, µM (top dose mostly 36.5 µM), usual class: inhibitors; AID 720579; Vaccinia virus mCherry reporter infection, fluorescence; calls by dose curve; tested in A549 cells; further: nearly all actives have a fitted effect of over 35% in size
# Giardia FBPA inh: inhibitors of Giardia lamblia fructose-1,6-bisphosphate aldolase; A8B2U2; purified Giardia FBPA; Potency, µM (top dose mostly 59.6 µM), most hits filed as inhibitors; hit rate 0.71% among 290,000; further: nearly all actives have a fitted effect of over 55% in size
# Target sequence (A8B2U2 whole entry, looked up): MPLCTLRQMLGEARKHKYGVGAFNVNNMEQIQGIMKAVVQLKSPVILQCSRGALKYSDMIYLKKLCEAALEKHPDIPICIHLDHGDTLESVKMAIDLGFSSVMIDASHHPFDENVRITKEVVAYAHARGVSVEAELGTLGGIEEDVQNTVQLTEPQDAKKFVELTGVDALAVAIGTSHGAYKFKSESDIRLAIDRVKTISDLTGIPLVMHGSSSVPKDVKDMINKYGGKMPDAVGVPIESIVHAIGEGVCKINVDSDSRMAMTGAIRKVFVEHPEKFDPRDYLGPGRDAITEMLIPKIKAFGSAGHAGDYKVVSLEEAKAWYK
#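 40 nM FBPA preincubated 10 min at RT with compound (up to 57.5 uM final), then substrate plus GAPDH/TPI/NAD/arsenate coupling and diaphorase/resazurin added. Fluorescence read after 20 min at RT, 525/598 nm.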
# HCV inh: inhibitors of hepatitis C virus infection; Huh7.5.1 HCVcc-Cre infection, luciferase reporter, 44 h; Potency, µM (doses to about 41.8 µM), actives largely listed as inhibitors; hit rate 3.4% among 340,000
#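 Luciferase read-out (15 sec integration) after a 15 min room-temperature substrate step quantifies HCVcc-Cre infection. Cells, 1,000 per well, had compound added 4 h post-plating, then virus at ~0.5 moi, and were cultured 44 h.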
# Vaccinia Venus: vaccinia inhibition (Venus reporter) | Vaccinia virus Venus reporter expression, fluorescence | hit rate 0.46% among 330,000 | Potency, µM (top dose mostly 36.5 µM), most hits filed as inhibitors; calls by dose curve; tested in A549 cells; further: nearly all actives have a fitted effect of over 30% in size
# FMDV antiviral: foot and mouth disease virus antiviral activity; FMDV antiviral cell-based qHTS; Potency, µM (titrated, usually from 57.9 µM), most hits filed as inhibitors; hit rate 1.2% among 410,000; AID 1159524; calls by dose curve; tested in HEK293T cells; further: read-out not given here; nearly all actives have a fitted effect of over 45% in size
# Numbers stand for hits; – = inactive; ? = inconclusive; · = no result shown; ! = not confirmed by another sample; [ ] = remark or other dose. Unless noted, the call rests on the fitted dose curve; in most records, active means well fitted curve in the direction sought with a large enough effect; inconclusive means small, poorly fitted or top-dose-only effect, or another doubt; inactive means no such curve, though single readings can be large; an effect the other way counts as inactive or inconclusive.
SMILES,HCMV antiviral,Vaccinia mCherry,Giardia FBPA inh,HCV inh,Vaccinia Venus,FMDV antiviral
CC(C)(C)c1ccc(C(=O)N2CCC(c3noc(-c4ccc(S(=O)(=O)N5CCCC5)cc4)n3)CC2)cc1,–,?,·,·,?,–
COc1ccc(S(=O)(=O)N(CC(=O)NC(C)c2ccccc2)c2ccc(C)cc2)cc1OC (centres undefined),-88.4,–,·,·,–,?
O=Cc1c(Sc2ccccc2)nc2ccccn2c1=O,–,?,–,–,–,?
O=C(NCCN1CCOCC1)c1ccc(Cl)c(S(=O)(=O)N2CCCCCC2)c1,–,·,–,–,–,–
CCN(CC)CCNc1cccc2sc3ccccc3c(=O)c12,–,?,·,·,?,?
CCC(=O)Nc1cc(C(F)(F)F)ccc1N1CCOCC1,–,–,–,–,–,–
O=C(Nc1ccccc1Cl)N1CCN(c2ccc3nnc(-c4ccc(F)cc4)n3n2)CC1,–,–,–,?,–,?
Cc1c(C)n(Cc2ccc(F)cc2)c2ccc(C(=O)N3CCN(c4ccc(Cl)cc4)CC3)cc12,–,–,·,·,–,–
CCN(CC(=O)Nc1ccccc1OC)CC(=O)Nc1ccccc1C(F)(F)F,–,–,–,–,–,–
COc1ccc(Br)cc1-c1nc(CCl)cs1,?,–,–,10µM,–,–
CCN(CCCNC(=O)c1cc2cc3ccc(OC)cc3nc2s1)c1cccc(C)c1,-68,–,·,·,–,–
NS(=O)(=O)c1ccc(CNC(=O)/C=C/c2c(F)cccc2Cl)cc1,–,·,–,–,·,–
Cc1ccc(CSc2ncn(-c3ccccc3)n2)cc1,–,–,–,–,–,–
O=C(NCc1cccs1)c1ccc(CSc2nc3ccncc3n2Cc2ccccc2F)cc1,–,?,·,·,–,–
CC1(C)CC(=O)CC2(C1)NCC(c1ccccc1)c1c2[nH]c2ccccc12 (centres undefined),–,–,–,–,–,–
COCc1c(C(=O)N2CCC(N(C)C)C2)cnn1-c1ncc2c(n1)-c1ccccc1CCC2 (centres undefined),·,–,·,·,–,–
COc1cc(CNC(C)(C)CO)cc(Br)c1OCc1ccc(Cl)cc1,?,?,–,5.01µM,?,–
COc1ccccc1CNC(=O)c1ccc(-c2ccccc2C(F)(F)F)o1,–,11.2µM,–,–[8.37 µM],?,–
COC(=O)c1nn(-c2ccccc2)c2nnc(Cc3ccc(C)cc3)c(=O)n12,-108,–,–,–,–,–
COc1ccccc1C(=O)Nc1ccc2nc(SCC(=O)N3CCCc4ccccc43)sc2c1,–,?,·,·,?,–
COc1ccccc1Nc1nc(NCCCN(C)C)nc(N)c1[N+](=O)[O-],–,–[7.34 µM],–,?,–[7.34 µM],–
O=[N+]([O-])c1cc(Cl)c2cccnc2c1O,-74,28µM,–,–,?,–
CCC(C)Sc1cc(C(F)(F)F)c(C(=O)Nc2ccc(Cl)cc2)cn1 (centres undefined),–,–,–,22µM,?,?
O=C(NCC1CCCO1)c1cccc(Oc2ccccc2)c1 (centres undefined),–,–,·,–,–,–
COc1ccc(-c2noc(N3CCN(c4ccc(C)cc4)C(C)C3)n2)cc1OC (centres undefined),–,–,·,·,–,?
SMILES,HCMV antiviral,Vaccinia mCherry,Giardia FBPA inh,HCV inh,Vaccinia Venus,FMDV antiviral
C[C@@]1(C(=O)O)NCCc2cc(O)c(O)cc21,·,·,13µM,·,·,–
CC1CCCN(S(=O)(=O)c2cc(C(=O)NCc3ccccc3Cl)n(C)c2)C1 (centres undefined),–,–,·,·,–,–
Cc1nc(N)sc1-c1csc(Nc2ccc(Cl)cn2)n1,–,·,?,8.9µM,·,–
COc1ccc2cc(S(=O)(=O)c3ccccc3)c(=O)oc2c1,–,·,–,–,·,–
COc1ccccc1Nc1nc(-c2ccc3c(c2)NC(=O)CO3)cs1,-63.7,·,–,10µM,·,?
C#C[C@]1(O)CC[C@H]2[C@@H]3CCc4cc(OC5CCCC5)ccc4[C@H]3CC[C@@]21C,–,–,–,0.63µM,–,–
CCOc1ccc2nc(NC(=O)CS(=O)(=O)c3ccc(C)cc3)sc2c1,–,·,–,–,·,–
Cc1cc(NS(=O)(=O)c2ccc(NC(=O)c3c(F)c(F)c(F)c(F)c3F)cc2)nc(C)n1,?,28µM,·,–,?,–
COc1cc(/C=C2\SC(=S)N(CC(=O)Nc3cccnc3)C2=O)cc(OC)c1OC,–,–,–,–,–,?
CCOc1cc(C=O)c(Br)cc1OC1CCCC1,-62,–,–,–,–,–
Cc1ccc2nc(NC(=O)CSCC(=O)OCC(=O)c3ccc(Br)cc3)sc2c1,–,–,–,–,–,7.9µM
Nc1nc(-c2ccccc2)cc(-c2ccccc2O)n1,-96,?,–,–,11µM,·

# Screening results as filed in PubChem BioAssay.
